MARV entry inh – Marburg virus entry inhibition; Potency, µM (top dose mostly 49.2 µM), actives largely listed as inhibitors; Marburg virus pseudotype entry/binding inhibition, cell-based; 18,000 tested, 6.5% active
LASV entry inh – inhibitors of Lassa virus binding or entry into cells | Lassa virus pseudotyped entry inhibition, cell-based qHTS | 18,000 tested, 4.1% active | Potency, µM (top dose mostly 49.2 µM), hits mostly inhibitors
Each line names hits and unclear results; the compound was inactive in the other large screens; ! = a repeat was not active. The list is not random: actives were taken first. Their share in the collection is about 8%. Calls come from the whole dose curve; tested in HEK293 cells.

Nc1nc(F)nc2c1ncn2[C@@H]1O[C@H](CO)[C@@H](O)[C@@H]1O	none
COc1cc2c3cc1Oc1c(OC)c(OC)cc4c1[C@@H](Cc1ccc(OC(=O)c5ccc([N+](=O)[O-])cc5)c(c1)Oc1ccc(cc1)C[C@@H]3N(C)CC2)N(C)CC4	MARV entry inh 0.63µM, LASV entry inh inconclusive
CC=COC(=O)N[C@@H](c1ccccc1)[C@]1(C(C)=O)CCCC1=O	none (no result: LASV entry inh)
CC(C)[C@H](CO)Nc1nc(Nc2cccc(Cl)c2)c2ncn(C(C)C)c2n1	LASV entry inh 28.2µM
c1ccc(C(NCCNC(c2ccccc2)c2ccccc2)c2ccccc2)cc1	MARV entry inh 7.1µM, LASV entry inh 13µM
CC(=O)OC1CC2C(C)(C)C(O)CC[C@@]2(C)C2CC[C@@]3(C)C(c4ccoc4)OC(=O)C4OC43[C@]12C (stereo not given in full)	MARV entry inh inconclusive
CCCCC/C=C\C/C=C\C/C=C\C/C=C\CCCC(=O)NCc1ccc(O)c(OC)c1	MARV entry inh inconclusive, LASV entry inh 7.9µM
O=C1N(CC2CC2)c2cccc(Br)c2[C@@]12O[C@H](COc1ccccc1)CC1=CCCC12 (stereo not given in full)	MARV entry inh inconclusive
C=C1C([C@@H](O)C[C@H](C)C2O[C@@]3(CCCCO3)CC[C@H]2C)OC2CC[C@@]3(CC[C@@H](/C=C/[C@@H](C)C4CC(C)=C[C@]5(O4)O[C@H](C[C@@](C)(O)C(=O)O)CCC5O)O3)OC2[C@@H]1O (stereo not given in full)	MARV entry inh inconclusive, LASV entry inh 1.1µM
CCCNCC(O)COc1ccccc1C(=O)CCc1ccccc1 (stereo not given)	MARV entry inh 7.1µM, LASV entry inh inconclusive
CC(CCN1CCc2nc(-c3ccccc3)c(-c3ccccc3)cc2C1)=NO[C@H](C)CN1CCCCc2nc(C)c(C)cc21	none
CC(C)Nc1ccc(Nc2ccccc2)cc1	MARV entry inh 28.2µM, LASV entry inh inconclusive
COC(=O)C(C(=O)OC)[C@@H]1O[C@@]23COC=C[C@]2(C)[C@@H]3c2ccccc21	MARV entry inh inconclusive
CC(C)(C)c1ccc(C(O)CCCN2CCC(C(O)(c3ccccc3)c3ccccc3)CC2)cc1 (stereo not given)	MARV entry inh inconclusive, LASV entry inh 16µM
COC(=O)[C@]1(C)C=C[C@@H](C)[C@H](c2ccccc2Br)N1C(=O)C(F)(F)F	none (no result: LASV entry inh)
CCN(CC)CCCCNc1ncc2cc(-c3cc(OC)cc(OC)c3)c(NC(=O)NC(C)(C)C)nc2n1	MARV entry inh 1.1µM, LASV entry inh 13µM
O=C(c1cccs1)N1C[C@H](n2cc(C3CC3)nn2)[C@H](O)C[C@@H]1c1ccc(Cl)cc1	none
COC(=O)[C@H]1C(OC)[C@@H](OC(=O)c2cc(OC)c(OC)c(OC)c2)C[C@@H]2CN3CCc4c([nH]c5cc(OC)ccc45)[C@H]3C[C@H]21 (stereo not given in full)	none
NCCCCCCNS(=O)(=O)c1cccc2ccccc12	LASV entry inh inconclusive
Cc1cccc(CNc2nc(-c3cccc(NS(C)(=O)=O)c3)nc3ccccc23)c1	MARV entry inh inconclusive
COC1=C[C@H](C(=O)N2CCCC2)[C@H](C)[C@@H](c2ccccc2)CC1=O	none
COc1ccccc1-c1nc(NCc2cnc(C)cn2)c2ccccc2n1	none
COc1cc2ncnc(Nc3cccc(Cl)c3)c2cc1OC	MARV entry inh 14.1µM!, LASV entry inh 15.8µM!
CCC[C@H]1CN(c2ccccc2)C(=O)[C@H]1CC(=O)Nc1ccccc1	none
COc1c(C2=CC(=O)N(C)C2=O)c2c(n1C)C(=O)c1ccccc1C2=O	MARV entry inh 20µM
CO[C@@H]1c2ccccc2[C@H]2C(C(=O)O)c3c(n(C)c4ccccc34)[C@H]2[C@H]1C (stereo not given in full)	none
COc1ccc(OC[C@@H]2CC3[C@@H](CC[C@@H](C)[C@H]3c3ccc(Br)cc3)C(=O)O2)cc1 (stereo not given in full)	none
Fc1ccc(-c2c(-c3ccncc3)nc3n2CCS3)cc1	MARV entry inh inconclusive
CCN1C(=NCc2cccc(Cl)c2)NC(c2cccc(C(F)(F)F)c2)C(C(=O)OC)=C1C (stereo not given)	LASV entry inh inconclusive
CCOC(=O)[C@@]1([C@@H](NC(=O)OC)c2ccco2)CCCC1=O	none
COc1cc2c(cc1O)CCN[C@]21CS[C@@H]2c3c(OC(C)=O)c(C)c4c(c3[C@H](COC1=O)N1[C@@H]2[C@H]2c3c(cc(C)c(OC)c3O)C[C@@H]([C@@H]1O)N2C)OCO4	MARV entry inh inconclusive, LASV entry inh 40µM!
CCCCCC(=O)N1C[C@H](n2cc(COC(=O)c3ccccc3)nn2)[C@@H](O)C[C@H]1c1ccccc1	MARV entry inh inconclusive
O=C(NN=C1C[C@@H](O)[C@H](O)[C@H]2[C@@H]3C(=O)N(C[C@@H]4CCCO4)C(=O)[C@@H]3CC[C@@H]12)OCc1ccccc1	none (no result: LASV entry inh)
Cc1cnc(SCc2ccccn2)nc1C1CCCN(C(=O)c2scc3c2CCCC3)C1 (stereo not given)	MARV entry inh 10µM, LASV entry inh inconclusive
COc1cccc(-n2ncc3c(NN=Cc4ccc(C(=O)NCCN(C)C)cc4)ncnc32)c1	MARV entry inh 10µM
O=C(C=NO)NCCCCNC(=O)C=NO	none
CNCCC(Oc1ccccc1OC)c1ccccc1 (stereo not given)	MARV entry inh inconclusive
NC(=Nc1ccccc1)NC(=O)c1nc(Cl)c(N)nc1N	MARV entry inh inconclusive
CC(C)C[C@@H]1NC(=O)[C@H](CCCN)NC(=O)[C@H](C(C)C)NC(=O)[C@@H]2CCCN2C(=O)[C@@H](Cc2ccccc2)NC(=O)[C@H](CC(C)C)NC(=O)[C@H](CCCN)NC(=O)[C@H](C(C)C)NC(=O)[C@@H]2CCCN2C(=O)[C@@H](Cc2ccccc2)NC1=O	MARV entry inh inconclusive, LASV entry inh 32µM
COc1ccc2[nH]cc(CCN(C)C)c2c1	none
COc1cc(C(CCN2CCOCC2)c2c(OC)cc(OC)c3c(-c4ccccc4)cc(=O)oc23)cc(OC)c1OC (stereo not given)	MARV entry inh 10µM, LASV entry inh 4.47µM
Cc1ccc2c(Cl)cc(Cl)c(O)c2n1	MARV entry inh 6.3µM!, LASV entry inh inconclusive
CSC[C@H]1CN(c2ccc(Br)cc2)C(=O)[C@H]1CC(=O)Nc1ccc(Br)cc1	none
Cc1nc(-c2ccc(-c3ccc(C(=O)N4CCc5cc6c(cc54)C4(CCN(C)CC4)CO6)cc3)c(C)c2)no1	MARV entry inh 10µM, LASV entry inh 28.2µM
O=C(CCl)c1ccc(Cl)cc1Cl	MARV entry inh 8.9µM, LASV entry inh 13µM
CCN1C(=NCc2ccccc2)NC(c2cccc(C(F)(F)F)c2)C(C(=O)OC)=C1C (stereo not given)	MARV entry inh inconclusive
O[C@@H]1C[C@H](c2ccccc2)N(Cc2cccs2)C[C@@H]1n1cc(C2CC2)nn1	none
Cc1cc2c(c(=O)o1)[C@H]1O[C@](CCCCN3C(=O)c4ccccc4C3=O)(Cc3cc(C#N)ccc31)O2	none
CC1(C)CN(Cc2ccccc2)C(=O)[C@@H]1CC(=O)Nc1ccccc1	none (no result: LASV entry inh)
Cc1cc(O)c2c(c1)C(=O)c1cccc(O)c1C2=O	none
COC(=O)[C@@H]1C[C@@H](NC(=O)c2cccc3c(C)c(C)[nH]c23)CN1Cc1cccc2ccccc12	MARV entry inh 1.78µM, LASV entry inh 3.55µM
CCC[CH2][Sn][CH2]C=C[C@@H]1C[C@@H](CCOCc2ccc(OC)cc2)OP(=O)(O)O1	none
C[C@@H]1CCC2[C@@H](C)[C@@H](O)O[C@@H]3O[C@@]4(C)CC[C@@H]1[C@@]23OO4 (stereo not given in full)	MARV entry inh 1.3µM, LASV entry inh 0.63µM

Compound activity from PubChem.
